# Shown are actives, neighbours in structure and some others; about 4.8% of the full set was active somewhere.
# DAX1 inh-1 – NR0B1 (DAX1) inhibition; AID 504766; HEK293 Gal4-DAX1 luciferase reporter, luminescence; hit rate 0.99% among 340,000; inhibition, % at 6.75 µM;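 active = inhibition above the mean over all tested compounds plus 3 SD, cut at about 4.2% in these data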;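 note: 0% = DAX1-transfected cells with DMSO and 100% = empty-vector control cells with DMSO; inhibition shows as a rise in luminescence from relieved DAX1 repression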
# Target sequence (P51843 207-470 limits assumed): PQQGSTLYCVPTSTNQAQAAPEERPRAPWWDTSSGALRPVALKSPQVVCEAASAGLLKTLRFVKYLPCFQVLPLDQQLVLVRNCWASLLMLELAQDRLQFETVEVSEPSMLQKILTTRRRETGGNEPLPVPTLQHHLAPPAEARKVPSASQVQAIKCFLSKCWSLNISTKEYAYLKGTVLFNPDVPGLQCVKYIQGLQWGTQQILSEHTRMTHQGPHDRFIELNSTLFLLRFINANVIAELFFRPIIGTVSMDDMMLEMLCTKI
# hgDAF-12 ag – activates the H. glycines DAF-12 receptor ligand-binding domain | HEK293 GAL4-hgDAF12 UAS-luciferase reporter, agonist luminescence; normalized to butyrate control | activation, % at 6.8 µM | hit rate 1.8% among 370,000 | AID 687014;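 active = activation above a cutoff set at the mean of all screened compounds plus 3 SD, cut at about 10% in these data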;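 note: 0% = DMSO wells and 100% = sodium butyrate wells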
# ssDAF12 agonist – S. stercoralis DAF-12 activation, primary screen; hit rate 1% among 370,000; AID 652126; HEK293 ssDAF-12/GRIP1 lit1-tk-luc reporter, luminescence; % of 3 µM dafachronic acid response; activation, % at 6.8 µM;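 active = activation above the mean over all tested compounds plus 3 SD, cut at about 0.9% in these data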;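 note: 0% = DMSO-only wells and 100% = 3 µM delta7-dafachronic acid wells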
# SMARCA2 act – increases SMARCA2 function in MMTV reporter cells | MG213 cells, MMTV-luciferase reporter, dexamethasone, overnight | activation, % at 9.1 µM | hit rate 1% among 370,000 | AID 652017; in the data active = activation above about 7.8%;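 note: 0% = vehicle wells and 100% = reference activator wells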
# DAX1 inh-2 – inhibitors of DAX1 repression of SF-1 activated StAR promoter | inhibition, % at 6.8 µM | HEK293T StAR-luciferase reporter, SF-1/DAX-1 repression relief | hit rate 1.1% among 370,000;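 active = inhibition above the mean over all tested compounds plus 3 SD, cut at about 3.6% in these data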;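 note: 0% = DAX-1 cells with DMSO and 100% = cells lacking DAX-1 with DMSO; higher inhibition means more luminescence from relief of DAX-1 repression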
# hcDAF12 agonist – activators of H. contortus DAF-12 nuclear receptor. HEK293 hcDAF-12 lit1-tk-luc reporter, luminescence; 0% DMSO, 100% Δ7-dafachronic acid. activation, % at 6.8 µM. hit rate 1.4% among 370,000;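 active = activation above the mean of all tested compounds plus 3 SD, cut at about 5.5% in these data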;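 note: 100% = response to 3 µM Δ7-dafachronic acid high control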
# LXR ag – counter-screen for hcDAF-12 agonists: agonists of human LXR-beta; activation, % at 6.8 µM; shares compounds with hcDAF12 agonist; 3,400 tested, under 10 active; HEK293 Gal4-LXR tk-luc reporter, luminescence, 24 h; normalized: DMSO 0%, positive control 100%;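 active = mean percent activation of the reporter above a cutoff set as the average over tested compounds plus their standard deviation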
# Target sequence (P55055 whole entry, looked up, the tested form may be a part): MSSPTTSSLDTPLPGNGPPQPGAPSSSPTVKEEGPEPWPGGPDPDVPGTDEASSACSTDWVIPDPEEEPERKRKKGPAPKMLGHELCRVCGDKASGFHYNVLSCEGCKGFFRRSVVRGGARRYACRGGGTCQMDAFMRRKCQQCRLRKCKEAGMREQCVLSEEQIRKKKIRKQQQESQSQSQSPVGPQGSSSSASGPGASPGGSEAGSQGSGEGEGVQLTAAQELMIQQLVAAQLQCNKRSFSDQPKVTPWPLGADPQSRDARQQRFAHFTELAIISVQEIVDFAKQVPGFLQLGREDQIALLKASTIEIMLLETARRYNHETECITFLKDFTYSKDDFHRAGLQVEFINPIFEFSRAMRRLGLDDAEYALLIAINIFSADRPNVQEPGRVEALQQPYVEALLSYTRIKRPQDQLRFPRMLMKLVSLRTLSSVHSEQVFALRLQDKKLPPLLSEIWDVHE
# hcDAF12 ag – hcDAF-12 agonism, confirmation assay; shares compounds with hcDAF12 agonist; HEK293 hcDAF-12 lit1-tk-luc reporter, luminescence; % of Δ7-dafachronic acid response; activation, % at 6.8 µM; hit rate 61% among 3,400;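 active = mean activation across triplicate tests above the threshold derived from the earlier primary screen, cut at about 5.5% in these data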;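 note: 0% = DMSO only wells and 100% = 3 µM Δ7-dafachronic acid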
# * marks the source's active call; other numbers are inactive results; / = not tested or not shown.
SMILES,DAX1 inh-1,hgDAF-12 ag,ssDAF12 agonist,SMARCA2 act,DAX1 inh-2,hcDAF12 agonist,LXR ag,hcDAF12 ag
COc1ccccc1C(=O)Nc1ccc(N2CCCCC2)cc1,3.3,11.1*,2.7*,5.5,3.5,13.1*,1.1,13.8*
COc1ccccc1C(=O)NCCC(=O)N1CCN(c2ccc(C(F)(F)F)cn2)CC1,0.1,-0.6,-1.1,-2.7,-1.5,-3.1,/,/
CCOC(=O)CN1C(=O)S/C(=C/c2ccc(C)o2)C1=O,0.5,3.7,-1.3,-2.0,0.8,-1.9,/,/
CC(=O)c1ccc(NS(=O)(=O)c2ccc(N/C=C/C(=O)c3ccc(F)cc3)cc2)cc1,-0.9,4.7,-0.3,7.8,1.0,2.5,/,/
Cc1cc(NCCCn2ccnc2)n2ncc(-c3ccc(Cl)cc3)c2n1,3.5,18.6*,1.7*,-0.8,3.8*,15.0*,1.9,18.8*
COc1ccc2c(C(=O)CN3CCSCC3)c[nH]c2c1,-0.2,3.2,0.0,-0.3,0.7,6.6*,-0.1,3.6
COc1ccc(OCc2cc(C(=O)N3CCN(CC(=O)N(C)C)CC3)no2)c(Cl)c1,0.9,-0.8,-0.8,-1.7,-0.4,-0.4,/,/
O=[N+]([O-])c1cccc(S(=O)(=O)Nc2cccc(-c3ccc(N4CCCC4)nn3)c2)c1,0.1,0.6,-1.1,5.1,-0.8,0.5,/,/
CCC(C)[C@H](NC(=O)N1CC(=O)Nc2ccccc21)C(=O)N[C@H](Cc1c[nH]c2ccccc12)C(=O)O (stereo not given in full),0.6,-0.3,0.2,0.3,-0.5,8.0*,-0.3,3.1
CC(=O)Oc1ccc(C(=O)Nc2ccc3c(c2)OCCO3)cc1,2.2,11.2*,0.9,3.7,2.5,9.1*,1.6,8.5*
Cc1cc(C(=O)OCc2nc3ccccc3s2)c(C)o1,0.9,7.0,-1.3,4.3,0.4,4.1,/,/
Cc1[nH]c2ccc(C(=O)N3CCCC3)cc2c1C,0.2,-1.9,-1.4,1.8,0.3,-1.5,/,/
Cc1ccc(-c2cc(-c3ccc(F)cc3)n[nH]2)c(O)c1,11.8*,18.1*,4.8*,5.5,2.4,20.1*,1.8,17.9*
Clc1ccc(-c2cn3nc4c(nc3n2)CCCC4)cc1,2.2,12.1*,0.8,6.1,4.2*,8.1*,1.1,7.5*
COC(=O)C(C)Oc1ccc(-c2nccc(-c3ccc(F)cc3)n2)cc1 (stereo not given),2.1,2.4,-1.2,2.0,0.4,-2.4,/,/
O=C(COc1ccc(Br)cc1Cl)N1CCN(c2ncccn2)CC1,-0.2,-3.7,-1.6,-6.7,-0.2,-2.5,/,/
CCc1ccc(C2c3[nH]c4ccccc4c3CCN2C(=O)CN2CCN(CC)CC2)cc1 (stereo not given),-0.9,0.2,0.5,3.0,0.5,8.5*,-0.3,3.5
Cc1cc(C)nc(NC(=S)Nc2cccc(F)c2)c1,2.6,4.7,-1.4,-1.8,0.1,0.0,/,/
COc1ccc(C(=O)Nc2nnc(-c3cccs3)s2)cc1,1.5,9.5,1.3*,4.8,2.2,6.8*,1.6,17.0*
O=C(O)c1cc(Cl)c2ccccc2c1O,-0.2,6.0,0.3,0.7,-0.4,6.9*,-0.3,3.2
CCc1ccc(-c2nc(-c3ccncc3)no2)cc1,0.5,10.9*,0.7,3.9,3.5,8.2*,1.6,8.3*
Cc1ccc2c(c1)c1c(n2CC(O)CNC(C)(C)C)CCCC1 (stereo not given),-0.2,-3.1,-1.5,-2.3,0.8,0.5,/,/
CC12CC(c3ccccc3O1)C(/C(N)=N/NC(=O)c1ccc(F)cc1)C(=O)N2 (stereo not given),-0.2,-1.4,-0.7,-2.3,0.0,-1.2,/,/
Nc1ccccc1SSc1ccccc1N,0.5,4.0,-0.1,3.9,-1.1,10.5*,0.2,5.3
Cc1cccc(OCC(=O)N/N=C/c2ccccc2C(=O)O)c1,1.1,0.9,-0.9,0.6,-0.6,0.9,/,/
SMILES,DAX1 inh-1,hgDAF-12 ag,ssDAF12 agonist,SMARCA2 act,DAX1 inh-2,hcDAF12 agonist,LXR ag,hcDAF12 ag
Cc1cccc2sc(NNC(=O)c3ccc4c(c3)OCCO4)nc12,1.8,0.8,0.0,-1.4,-0.3,9.4*,-0.3,3.0
Cc1cc(C)n2nc(-c3ccc(Cl)cc3)cc2n1,3.6,11.1*,1.9*,5.7,1.2,13.1*,1.1,12.4*
COc1ccc(-c2csc(NC(=O)c3ccc(N4C(=O)CCC4=O)cc3)n2)cc1,0.8,0.1,-2.2,-3.8,-1.7,-4.3,/,/
CC(=O)Nc1cccc(N/C=C(\C=O)c2nc3ccccc3o2)c1,2.0,6.9,1.0*,1.9,0.9,9.6*,0.4,9.4*
Clc1ccc2oc(-c3ccccn3)nc2c1,2.0,10.2,1.8*,5.8,2.0,7.6*,1.2,9.0*
CC(C)C(=O)Nc1ccc(NC(=O)c2ccccn2)cn1,-1.9,8.7,0.0,2.3,2.5,6.7*,1.3,4.3
CC(=O)Nc1ccc2nc(NC(=O)c3ccco3)sc2c1,1.7,10.3,-0.3,7.4,2.5,6.7*,1.1,10.0*
COc1ccc(C(=O)CSc2nc3cccnc3n2C)cc1,-2.0,-0.5,-1.1,-4.4,-1.0,-3.6,/,/
COCc1c(C(=O)Nc2nc(C)cs2)oc2ccccc12,-1.6,2.6,0.0,0.2,0.0,6.8*,0.1,5.7*
O=C(Nc1ccc(F)cc1Cl)c1ccc2c(=O)n3c(nc2c1)CCCCC3,0.4,4.2,-0.8,-0.6,0.8,0.8,/,/
CCCCOC(=O)Nc1ccc(N(C)C)cc1,1.5,11.3*,0.6,4.5,4.4*,7.2*,1.1,5.8*
COc1ccc(Cl)cc1C(=O)O/N=C(\N)c1ccccn1,3.4,6.0,0.1,7.8*,1.9,7.1*,0.2,4.0
COc1ccc(C2C(C#N)C(C#N)N3CCCN23)cc1 (stereo not given),-0.4,0.2,-0.9,-0.8,0.8,-0.9,/,/
Cc1ccc(-n2nc(C)c(C(C)(O)C(F)(F)F)c2N)cc1 (stereo not given),1.4,0.9,-1.6,-1.8,0.2,-0.1,/,/
COc1ccc(COc2cccc(C=O)c2)cc1,-2.2,9.9,0.2,4.6,1.1,1.7,/,/
Cc1ccc(-c2nnn3c2nc(NC(C)C)c2ccccc23)cc1,0.4,5.1,0.3,0.8,0.6,6.8*,-0.2,1.5
COc1ccc(-c2csc3ncn(-c4cccc(C)c4)c(=O)c23)cc1OC,3.2,0.1,-1.5,-1.3,-0.2,-0.3,/,/
COc1ccc(N2CCN(C3CC(=O)NC3=O)CC2)cc1 (stereo not given),-0.2,0.5,-1.1,-1.9,-0.7,0.0,/,/

# Screening results (PubChem BioAssay)
